PubChem BioAssay (NCATS)
Records with an inconclusive call do not appear. Activity calls are given as the source filed them. Calls come from the whole dose curve; as a rule, active = well fitted curve in either direction with a large enough effect (not every such curve was filed as active); inconclusive = small, poorly fitted or top-dose-only effect, or another doubt; inactive = flat fitted curve, though single readings scatter.

Test: Stat Signaling Pathway (AID 446);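 note: ME-180 cervical cancer cells given 40 pM IL-6 alongside compound; SIE-controlled beta-lactamase reporter measured as 460/530 nm FRET emission ratio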
Conditions: ME-180 SIE beta-lactamase reporter, IL-6 stimulated, 5 h; at 17.2 µM (top of the series) unless noted
Method in brief: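 ME-180 cells carrying a SIE-driven beta-lactamase reporter are stimulated with 40 pM IL-6 for 5 h at 37C in the presence of compound. The 460/530 nm FRET substrate ratio is read after 2.5 h at RT. Data are normalised to 300 pM IL-6 and to 125 nM JAK inhibitor controls.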
% is set by controls: 0 for no effect and ±100 for the full control effect.

activity, negative = inhibition, inactive:
Cc1cccc(N2CC(=O)N(c3cccc(C)c3)CC2=O)c1 0.983%
CCOC(=O)c1c(N)sc2c1CCC1C(=O)N(C3CCCCC3)C(=O)C21 (stereo not given) -6.61%
CC(C)C1Cc2c(C#N)c(N)n(C)c(=S)c2CO1 (stereo not given) 4.22%
Cc1ccc(-n2c(SCC(=O)NCc3ccco3)nc3nc4c(cc3c2=O)COC(C)(C)C4)cc1 -3.2%
c1ccc2c(c1)CCC[C@H]2C1=NCCN1 7.24% [at 38 µM]
O=C(NC1CCCCC1)Nn1c(-c2ccccc2)nc2ccccc2c1=O 13.2%
COc1ccccc1C1/C(=C(\O)c2ccc3c(c2)OCCO3)C(=O)C(=O)N1CCCN(C)C (stereo not given) 4.48%
Cc1cc(C)nc(NC2=NCC(=O)N2c2ccc(Cl)cc2)n1 5.94%
Oc1ccccc1CNn1cnnc1 4.83%
CCCC(CCC(=O)Nc1ccc(C(=O)OCC)cc1)C(=O)O (stereo not given) 3.58%
CCC[C@H]1C[C@H](C(=O)N[C@@H]([C@H]2O[C@@H](SC)[C@@H](O)[C@@H](O)[C@@H]2O)[C@H](C)Cl)N(C)C1 1.36%
COC(=O)C1=C(N)Oc2cc(C)[nH]c(=O)c2C1c1ccncc1 (stereo not given) -7.56%
CCN1CCC[C@@H]1CNC(=O)c1c(O)c(Cl)cc(Cl)c1OC -20.4% [at 38 µM]
CC(C)(C)C1=Nn2c(nnc2-c2ccccn2)SC1 4.69%
COc1ccc(C2=Nn3c(nnc3-c3ccccn3)SC2)cc1OC -0.925%
